Here are results for two compounds from ChEMBL document CHEMBL2218924, “A broad activity screen in support of a chemogenomic map for kinase signalling research and drug discovery” (Biochem J, 2013).

Assay [1] deals with T1, Serine/threonine-protein kinase 17A (Homo sapiens) (UniProt Q9UEE5).
T1 sequence (whole entry): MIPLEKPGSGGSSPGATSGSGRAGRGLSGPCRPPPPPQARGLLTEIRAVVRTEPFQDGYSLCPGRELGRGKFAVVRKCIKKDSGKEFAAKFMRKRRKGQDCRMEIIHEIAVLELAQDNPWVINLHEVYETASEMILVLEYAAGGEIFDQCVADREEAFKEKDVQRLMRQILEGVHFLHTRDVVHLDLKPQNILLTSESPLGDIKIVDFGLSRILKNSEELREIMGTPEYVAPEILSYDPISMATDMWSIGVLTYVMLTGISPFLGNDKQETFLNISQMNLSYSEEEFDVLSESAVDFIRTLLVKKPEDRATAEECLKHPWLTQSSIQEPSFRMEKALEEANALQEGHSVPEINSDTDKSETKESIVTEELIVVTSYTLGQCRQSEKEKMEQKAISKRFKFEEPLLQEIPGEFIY
The following applies: at 10 µM.

The target in assay [2] is T2, Dual specificity tyrosine-phosphorylation-regulated kinase 2 (Homo sapiens) (UniProt Q92630).
T2 sequence (whole entry): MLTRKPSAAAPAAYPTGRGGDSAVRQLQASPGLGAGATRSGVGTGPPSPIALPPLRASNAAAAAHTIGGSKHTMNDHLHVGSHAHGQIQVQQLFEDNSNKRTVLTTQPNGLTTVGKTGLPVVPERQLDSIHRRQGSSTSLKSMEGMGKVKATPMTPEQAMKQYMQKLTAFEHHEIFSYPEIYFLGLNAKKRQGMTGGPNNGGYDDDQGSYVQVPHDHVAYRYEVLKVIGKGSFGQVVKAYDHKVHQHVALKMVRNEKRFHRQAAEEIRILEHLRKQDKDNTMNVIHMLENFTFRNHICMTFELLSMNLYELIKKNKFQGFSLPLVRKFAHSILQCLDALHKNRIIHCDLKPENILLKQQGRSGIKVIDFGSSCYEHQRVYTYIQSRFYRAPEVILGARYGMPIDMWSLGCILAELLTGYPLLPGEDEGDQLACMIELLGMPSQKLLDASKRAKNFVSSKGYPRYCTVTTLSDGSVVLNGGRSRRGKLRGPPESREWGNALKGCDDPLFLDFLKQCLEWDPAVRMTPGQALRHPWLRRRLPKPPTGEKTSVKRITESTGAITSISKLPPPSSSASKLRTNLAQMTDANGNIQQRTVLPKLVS
Conditions: at 1 µM.

The target in assay [3] is T2, Dual specificity tyrosine-phosphorylation-regulated kinase 2 (Homo sapiens). The following applies: at 10 µM.
Assay [4] has as its target Epidermal growth factor receptor (Homo sapiens) (UniProt P00533). The following applies: at 1 µM.
Assay [5] has the same target. Conditions: at 10 µM.
The target of assay [6] is T3, Ephrin type-A receptor 1 (Homo sapiens) (UniProt P21709).
T3 sequence (whole entry): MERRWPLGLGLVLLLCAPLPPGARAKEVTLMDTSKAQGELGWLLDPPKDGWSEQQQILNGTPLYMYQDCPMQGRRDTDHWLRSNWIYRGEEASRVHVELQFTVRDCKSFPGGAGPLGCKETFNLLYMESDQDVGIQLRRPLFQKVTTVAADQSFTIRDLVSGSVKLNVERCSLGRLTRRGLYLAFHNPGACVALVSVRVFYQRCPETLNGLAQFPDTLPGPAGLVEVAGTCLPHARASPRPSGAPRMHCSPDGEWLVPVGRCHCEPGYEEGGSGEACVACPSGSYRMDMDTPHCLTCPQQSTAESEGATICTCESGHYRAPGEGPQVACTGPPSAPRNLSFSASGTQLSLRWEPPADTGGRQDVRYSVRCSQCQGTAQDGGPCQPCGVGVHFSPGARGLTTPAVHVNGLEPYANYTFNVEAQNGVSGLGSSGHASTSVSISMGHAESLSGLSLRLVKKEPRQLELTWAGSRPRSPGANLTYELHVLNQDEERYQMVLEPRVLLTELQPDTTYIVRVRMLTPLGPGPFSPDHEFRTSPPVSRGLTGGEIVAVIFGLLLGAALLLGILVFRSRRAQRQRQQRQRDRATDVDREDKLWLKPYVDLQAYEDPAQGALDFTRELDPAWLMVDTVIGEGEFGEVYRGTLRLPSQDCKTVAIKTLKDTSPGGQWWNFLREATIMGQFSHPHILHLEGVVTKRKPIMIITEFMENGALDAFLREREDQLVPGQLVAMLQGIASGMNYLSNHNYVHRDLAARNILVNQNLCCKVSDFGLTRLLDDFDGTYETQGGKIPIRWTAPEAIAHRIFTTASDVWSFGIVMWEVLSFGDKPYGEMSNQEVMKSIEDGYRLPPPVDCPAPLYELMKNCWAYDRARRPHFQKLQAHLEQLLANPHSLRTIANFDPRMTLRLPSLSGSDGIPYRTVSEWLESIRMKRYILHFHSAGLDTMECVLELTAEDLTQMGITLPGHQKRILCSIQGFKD
Conditions: at 1 µM.

In assay [7] the target is T3, Ephrin type-A receptor 1 (Homo sapiens). The following applies: at 10 µM.
For assay [8], the target named is Ephrin type-A receptor 2 (Homo sapiens) (UniProt P29317). Conditions: at 1 µM.
The target is the same in assay [9]. The following applies: at 10 µM.
Assay [10] concerns the target T4, Ephrin type-A receptor 3 (Homo sapiens) (UniProt P29320).
T4 sequence (whole entry): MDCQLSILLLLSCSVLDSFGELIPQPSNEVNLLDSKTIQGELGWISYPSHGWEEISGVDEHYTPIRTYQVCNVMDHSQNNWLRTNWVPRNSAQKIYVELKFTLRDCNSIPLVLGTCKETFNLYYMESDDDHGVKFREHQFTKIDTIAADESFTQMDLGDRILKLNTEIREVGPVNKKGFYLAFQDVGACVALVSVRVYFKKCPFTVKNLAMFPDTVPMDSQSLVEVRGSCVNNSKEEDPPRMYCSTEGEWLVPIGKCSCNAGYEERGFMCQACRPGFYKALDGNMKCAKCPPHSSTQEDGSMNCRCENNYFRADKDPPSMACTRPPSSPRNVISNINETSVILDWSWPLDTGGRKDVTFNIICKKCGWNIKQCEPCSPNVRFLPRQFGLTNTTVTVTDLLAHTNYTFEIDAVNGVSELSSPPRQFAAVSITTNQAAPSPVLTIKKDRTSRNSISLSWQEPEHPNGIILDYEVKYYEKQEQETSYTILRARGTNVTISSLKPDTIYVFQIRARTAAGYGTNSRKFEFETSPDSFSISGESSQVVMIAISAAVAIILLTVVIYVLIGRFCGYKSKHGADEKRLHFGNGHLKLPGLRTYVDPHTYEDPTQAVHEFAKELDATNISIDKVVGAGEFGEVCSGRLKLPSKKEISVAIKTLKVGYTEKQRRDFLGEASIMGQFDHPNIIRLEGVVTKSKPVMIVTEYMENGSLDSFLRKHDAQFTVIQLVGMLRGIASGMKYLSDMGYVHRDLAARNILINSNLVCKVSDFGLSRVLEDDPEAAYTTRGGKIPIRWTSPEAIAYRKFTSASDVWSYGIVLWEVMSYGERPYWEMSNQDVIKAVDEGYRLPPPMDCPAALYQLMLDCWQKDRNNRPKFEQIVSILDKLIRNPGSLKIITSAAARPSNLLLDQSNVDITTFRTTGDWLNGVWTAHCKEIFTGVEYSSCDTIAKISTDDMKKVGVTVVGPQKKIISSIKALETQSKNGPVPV
Conditions: at 1 µM.

The target in assay [11] is T4, Ephrin type-A receptor 3 (Homo sapiens). Conditions: at 10 µM.
For assay [12], the target named is Ephrin type-A receptor 4 (Homo sapiens) (UniProt P54764). The following applies: at 1 µM.
For assay [13] the target is unchanged. Conditions: at 10 µM.
The target in assay [14] is Ephrin type-A receptor 5 (Homo sapiens) (UniProt P54756). Conditions: at 1 µM.
For assay [15] the target is unchanged. Conditions: at 10 µM.
For assay [16], the target named is Ephrin type-A receptor 7 (Homo sapiens) (UniProt Q15375). The following applies: at 1 µM.
Assay [17] has the same target. Conditions: at 10 µM.
The target of assay [18] is T5, Ephrin type-A receptor 8 (Homo sapiens) (UniProt P29322).
T5 sequence (whole entry): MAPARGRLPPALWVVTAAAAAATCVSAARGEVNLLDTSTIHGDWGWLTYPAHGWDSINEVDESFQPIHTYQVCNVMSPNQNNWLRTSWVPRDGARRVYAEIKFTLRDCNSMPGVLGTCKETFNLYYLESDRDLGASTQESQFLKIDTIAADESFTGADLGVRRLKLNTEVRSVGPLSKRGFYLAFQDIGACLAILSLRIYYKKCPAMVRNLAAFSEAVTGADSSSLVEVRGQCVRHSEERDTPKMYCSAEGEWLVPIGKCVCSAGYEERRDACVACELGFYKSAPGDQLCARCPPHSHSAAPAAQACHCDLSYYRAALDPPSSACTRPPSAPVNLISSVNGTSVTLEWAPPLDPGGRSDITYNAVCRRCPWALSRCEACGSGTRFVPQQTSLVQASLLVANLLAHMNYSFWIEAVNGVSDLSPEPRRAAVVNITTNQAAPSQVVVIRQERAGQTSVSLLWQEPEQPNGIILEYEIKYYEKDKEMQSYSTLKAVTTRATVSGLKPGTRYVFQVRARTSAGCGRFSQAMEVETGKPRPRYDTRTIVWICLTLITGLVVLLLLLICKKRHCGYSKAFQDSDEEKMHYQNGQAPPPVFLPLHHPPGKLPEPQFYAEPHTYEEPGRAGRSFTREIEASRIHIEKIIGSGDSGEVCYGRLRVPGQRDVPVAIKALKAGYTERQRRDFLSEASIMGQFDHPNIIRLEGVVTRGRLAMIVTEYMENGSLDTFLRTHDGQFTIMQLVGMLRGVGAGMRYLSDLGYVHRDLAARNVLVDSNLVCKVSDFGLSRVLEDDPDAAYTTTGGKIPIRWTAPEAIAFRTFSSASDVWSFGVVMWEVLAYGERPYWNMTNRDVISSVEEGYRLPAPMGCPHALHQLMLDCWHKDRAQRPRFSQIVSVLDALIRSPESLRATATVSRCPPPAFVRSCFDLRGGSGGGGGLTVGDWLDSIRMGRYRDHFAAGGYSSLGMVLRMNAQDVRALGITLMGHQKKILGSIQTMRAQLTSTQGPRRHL
Conditions: at 1 µM.

Assay [19] concerns the target T5, Ephrin type-A receptor 8 (Homo sapiens). Conditions: at 10 µM.
Assay [20] addresses T6, Ephrin type-B receptor 1 (Homo sapiens) (UniProt P54762).
T6 sequence (whole entry): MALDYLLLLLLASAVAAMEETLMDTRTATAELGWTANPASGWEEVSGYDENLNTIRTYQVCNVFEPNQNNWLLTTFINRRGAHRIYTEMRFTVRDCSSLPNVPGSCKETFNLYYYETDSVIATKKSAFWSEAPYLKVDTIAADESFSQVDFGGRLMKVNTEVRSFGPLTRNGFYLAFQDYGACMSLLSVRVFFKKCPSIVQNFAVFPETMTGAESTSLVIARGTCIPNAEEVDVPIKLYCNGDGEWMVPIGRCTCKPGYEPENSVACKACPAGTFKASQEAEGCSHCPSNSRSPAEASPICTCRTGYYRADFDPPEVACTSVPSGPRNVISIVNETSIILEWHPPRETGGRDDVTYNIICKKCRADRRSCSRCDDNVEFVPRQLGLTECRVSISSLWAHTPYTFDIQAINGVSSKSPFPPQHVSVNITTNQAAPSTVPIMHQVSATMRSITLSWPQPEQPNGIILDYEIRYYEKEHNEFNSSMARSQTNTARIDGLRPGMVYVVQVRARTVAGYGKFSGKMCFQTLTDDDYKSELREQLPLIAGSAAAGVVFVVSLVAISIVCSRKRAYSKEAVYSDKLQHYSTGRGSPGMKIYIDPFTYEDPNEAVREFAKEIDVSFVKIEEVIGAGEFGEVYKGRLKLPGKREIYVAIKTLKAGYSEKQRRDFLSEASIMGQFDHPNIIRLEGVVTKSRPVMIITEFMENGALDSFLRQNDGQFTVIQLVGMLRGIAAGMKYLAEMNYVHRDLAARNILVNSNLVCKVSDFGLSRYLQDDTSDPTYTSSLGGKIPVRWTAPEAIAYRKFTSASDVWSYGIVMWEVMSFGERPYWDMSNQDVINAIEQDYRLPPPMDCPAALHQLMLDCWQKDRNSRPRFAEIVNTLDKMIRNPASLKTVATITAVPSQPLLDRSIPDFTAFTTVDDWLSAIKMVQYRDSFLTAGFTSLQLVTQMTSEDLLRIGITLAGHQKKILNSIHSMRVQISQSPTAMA
Conditions: at 1 µM.

Chain of Ephrin type-A receptor 5 (Homo sapiens) (P54756 whole entry): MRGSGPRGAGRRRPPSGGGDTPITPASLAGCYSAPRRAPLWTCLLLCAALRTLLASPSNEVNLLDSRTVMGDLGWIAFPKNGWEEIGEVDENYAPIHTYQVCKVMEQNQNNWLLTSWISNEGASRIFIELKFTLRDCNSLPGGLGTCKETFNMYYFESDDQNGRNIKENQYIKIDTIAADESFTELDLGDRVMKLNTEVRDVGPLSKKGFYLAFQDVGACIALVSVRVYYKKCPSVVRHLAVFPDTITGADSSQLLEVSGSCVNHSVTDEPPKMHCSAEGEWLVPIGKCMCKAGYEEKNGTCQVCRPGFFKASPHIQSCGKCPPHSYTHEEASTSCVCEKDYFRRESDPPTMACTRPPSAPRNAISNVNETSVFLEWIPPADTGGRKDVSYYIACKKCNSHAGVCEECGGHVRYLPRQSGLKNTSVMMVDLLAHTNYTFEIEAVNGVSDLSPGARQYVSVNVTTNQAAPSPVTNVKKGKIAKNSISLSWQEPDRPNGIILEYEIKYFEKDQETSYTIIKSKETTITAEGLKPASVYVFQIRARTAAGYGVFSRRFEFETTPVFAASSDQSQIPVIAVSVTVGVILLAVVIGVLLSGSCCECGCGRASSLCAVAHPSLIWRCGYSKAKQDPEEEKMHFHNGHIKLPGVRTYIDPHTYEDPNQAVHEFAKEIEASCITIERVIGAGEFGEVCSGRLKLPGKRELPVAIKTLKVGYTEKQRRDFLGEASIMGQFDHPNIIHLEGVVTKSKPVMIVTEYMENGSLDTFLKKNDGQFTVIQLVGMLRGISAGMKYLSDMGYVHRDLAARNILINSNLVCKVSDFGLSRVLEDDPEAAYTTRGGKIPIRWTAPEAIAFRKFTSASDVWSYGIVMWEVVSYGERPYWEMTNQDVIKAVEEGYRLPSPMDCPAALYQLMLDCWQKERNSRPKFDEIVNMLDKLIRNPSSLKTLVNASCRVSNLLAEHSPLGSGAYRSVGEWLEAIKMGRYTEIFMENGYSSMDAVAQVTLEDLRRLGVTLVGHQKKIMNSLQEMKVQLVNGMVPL
Chain of Ephrin type-A receptor 2 (Homo sapiens) (P29317 whole entry): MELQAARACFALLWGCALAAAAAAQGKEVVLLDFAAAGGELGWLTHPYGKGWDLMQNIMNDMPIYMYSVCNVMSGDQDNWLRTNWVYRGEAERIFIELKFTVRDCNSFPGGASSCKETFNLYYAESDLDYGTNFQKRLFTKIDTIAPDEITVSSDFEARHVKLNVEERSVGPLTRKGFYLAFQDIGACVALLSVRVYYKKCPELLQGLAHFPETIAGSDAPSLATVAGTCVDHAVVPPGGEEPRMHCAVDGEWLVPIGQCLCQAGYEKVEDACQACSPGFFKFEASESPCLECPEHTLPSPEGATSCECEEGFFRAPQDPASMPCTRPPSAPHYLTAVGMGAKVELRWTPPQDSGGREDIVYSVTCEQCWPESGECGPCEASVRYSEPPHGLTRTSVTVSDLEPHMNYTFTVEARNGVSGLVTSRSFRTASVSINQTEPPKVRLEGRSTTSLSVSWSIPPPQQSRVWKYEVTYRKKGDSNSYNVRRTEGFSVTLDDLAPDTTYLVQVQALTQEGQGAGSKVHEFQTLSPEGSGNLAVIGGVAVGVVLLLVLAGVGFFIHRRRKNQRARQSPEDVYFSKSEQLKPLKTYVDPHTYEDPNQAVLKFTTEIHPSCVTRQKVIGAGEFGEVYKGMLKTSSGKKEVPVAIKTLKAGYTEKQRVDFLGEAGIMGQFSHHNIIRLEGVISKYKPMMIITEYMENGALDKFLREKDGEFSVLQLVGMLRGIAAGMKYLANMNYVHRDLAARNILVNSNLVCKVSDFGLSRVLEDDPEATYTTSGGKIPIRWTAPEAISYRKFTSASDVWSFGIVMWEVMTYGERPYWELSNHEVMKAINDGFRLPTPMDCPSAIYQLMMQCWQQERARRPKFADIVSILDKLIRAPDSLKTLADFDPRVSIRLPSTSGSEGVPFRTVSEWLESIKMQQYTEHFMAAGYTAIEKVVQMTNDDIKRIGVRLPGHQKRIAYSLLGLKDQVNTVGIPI
Chain of Ephrin type-A receptor 4 (Homo sapiens) (P54764 whole entry): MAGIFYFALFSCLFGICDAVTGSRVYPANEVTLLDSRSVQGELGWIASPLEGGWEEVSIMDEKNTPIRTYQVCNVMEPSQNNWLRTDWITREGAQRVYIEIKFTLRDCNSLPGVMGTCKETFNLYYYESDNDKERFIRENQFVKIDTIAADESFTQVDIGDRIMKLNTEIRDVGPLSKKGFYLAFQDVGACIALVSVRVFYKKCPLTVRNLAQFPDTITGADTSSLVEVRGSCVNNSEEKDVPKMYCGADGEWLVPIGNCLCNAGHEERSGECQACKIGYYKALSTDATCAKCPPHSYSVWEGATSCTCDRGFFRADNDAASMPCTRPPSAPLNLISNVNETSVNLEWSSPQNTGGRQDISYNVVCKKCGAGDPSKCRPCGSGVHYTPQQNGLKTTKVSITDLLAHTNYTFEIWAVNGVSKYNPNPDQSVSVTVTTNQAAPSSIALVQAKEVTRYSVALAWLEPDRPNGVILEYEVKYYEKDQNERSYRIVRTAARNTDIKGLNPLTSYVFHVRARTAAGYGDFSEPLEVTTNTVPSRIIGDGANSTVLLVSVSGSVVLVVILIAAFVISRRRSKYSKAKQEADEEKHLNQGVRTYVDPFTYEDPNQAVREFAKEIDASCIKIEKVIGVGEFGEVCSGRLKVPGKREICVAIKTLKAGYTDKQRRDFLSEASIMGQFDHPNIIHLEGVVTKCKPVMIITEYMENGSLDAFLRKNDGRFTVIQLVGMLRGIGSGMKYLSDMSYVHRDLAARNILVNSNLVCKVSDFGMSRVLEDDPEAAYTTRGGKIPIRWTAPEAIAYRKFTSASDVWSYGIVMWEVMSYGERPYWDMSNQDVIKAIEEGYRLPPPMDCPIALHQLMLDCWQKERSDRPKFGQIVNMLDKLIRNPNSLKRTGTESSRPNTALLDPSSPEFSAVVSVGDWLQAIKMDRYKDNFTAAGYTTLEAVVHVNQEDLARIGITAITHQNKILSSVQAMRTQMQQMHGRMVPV
Chain of Ephrin type-A receptor 7 (Homo sapiens) (Q15375 28-998 limits assumed): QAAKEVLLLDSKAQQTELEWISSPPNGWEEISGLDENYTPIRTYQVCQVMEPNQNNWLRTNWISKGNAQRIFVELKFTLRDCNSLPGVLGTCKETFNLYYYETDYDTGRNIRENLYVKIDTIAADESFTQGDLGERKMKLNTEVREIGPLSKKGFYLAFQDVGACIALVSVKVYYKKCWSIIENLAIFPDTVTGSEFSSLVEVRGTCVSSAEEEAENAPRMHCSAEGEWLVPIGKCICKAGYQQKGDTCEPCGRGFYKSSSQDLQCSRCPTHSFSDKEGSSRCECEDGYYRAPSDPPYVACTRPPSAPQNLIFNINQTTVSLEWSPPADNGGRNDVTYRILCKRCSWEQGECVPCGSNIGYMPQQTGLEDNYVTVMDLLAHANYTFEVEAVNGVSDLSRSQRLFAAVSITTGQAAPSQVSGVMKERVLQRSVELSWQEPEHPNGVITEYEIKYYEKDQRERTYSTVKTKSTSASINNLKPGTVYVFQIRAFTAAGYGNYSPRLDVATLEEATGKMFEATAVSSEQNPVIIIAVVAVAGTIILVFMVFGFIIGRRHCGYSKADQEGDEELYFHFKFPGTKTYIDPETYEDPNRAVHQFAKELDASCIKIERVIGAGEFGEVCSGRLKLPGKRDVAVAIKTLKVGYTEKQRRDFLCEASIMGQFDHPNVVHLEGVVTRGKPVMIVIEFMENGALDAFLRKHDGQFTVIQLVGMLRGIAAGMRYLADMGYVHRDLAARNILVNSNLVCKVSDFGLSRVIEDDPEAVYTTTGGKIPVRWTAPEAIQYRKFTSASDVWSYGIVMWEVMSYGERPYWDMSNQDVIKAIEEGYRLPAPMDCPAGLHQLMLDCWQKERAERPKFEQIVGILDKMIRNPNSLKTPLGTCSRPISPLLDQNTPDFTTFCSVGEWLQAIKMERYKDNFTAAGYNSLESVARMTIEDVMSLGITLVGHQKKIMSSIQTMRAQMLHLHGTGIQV

Broadly, the residual activity is the signal under treatment as a percentage of the control signal. `NC(=O)c1ccc2[nH]c(-c3ccc(Oc4ccc(Cl)cc4)cc3)nc2c1`: the residual activity in assay [1] is 42%; in assay [2] it was 87%; in [3], 53%; in [4], 111%; in assay [5] it was 115%; in assay [6], 96%. The residual activity in assay [7] was 85%; in [8], 100%; in [9], 116%; in assay [10] it was 100%; in [11] it was 111%; in [12], 112%. Further, the residual activity in assay [13] amounted to 104%; in assay [14] it was 114%; in assay [15], 103%; in assay [16], 94%; in [17] it was 81%; in assay [18], 94%. Moreover, the values for the residual activity in [19] and in assay [20] were 96% and 95%, respectively.

Regarding `O=Nc1c(-c2c(O)[nH]c3ccccc23)[nH]c2ccccc12`, the residual activity in assay [1] stood at 4%; in assay [2], 79%; in [3] it was 20%; in assay [6], 55%; in assay [7], 61%; in assay [8], 61%. Further, the residual activity was 16% in [9]; 58% in assay [10]; 9% in assay [11]; 96% in assay [12]; 83% in assay [13]; 59% in [14]. For the same compound, the residual activity in assay [15] turned out to be 9%; in assay [16], 70%; in [17] it was 15%; in assay [18], 84%; in assay [19] it was 43%; in assay [20], 59%.
